In PubChem BioAssay (NCI):
About 83,000 compounds went through this panel and 20% of them were active in at least one assay; those are over-represented in the sample as a whole.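 Growth was measured after 48 h exposure to one concentration of compound in 96-well plates. Values under 10 count as active.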 Unmarked numbers belong to inactive results. Active and inactive are the calls of the source.

Key:
Experiment in all cases: NCI-60 one-dose screen, 48 h (100 = growth as untreated, 0 = no growth, -100 = all killed)
Settings in all cases: 10 µM unless noted
SK-MEL-2 melanoma = system: SK-MEL-2 melanoma
EKVX NSCLC = system: EKVX NSCLC
SN12C renal = system: SN12C renal
TK-10 renal = system: TK-10 renal
ACHN renal = system: ACHN renal
CAKI-1 renal = system: CAKI-1 renal
A498 renal = system: A498 renal
CCRF-CEM leukemia = system: CCRF-CEM leukemia
MOLT-4 leukemia = system: MOLT-4 leukemia
SR leukemia = system: SR leukemia
OVCAR-5 ovarian = system: OVCAR-5 ovarian
OVCAR-4 ovarian = system: OVCAR-4 ovarian
SK-OV-3 ovarian = system: SK-OV-3 ovarian
IGROV1 ovarian = system: IGROV1 ovarian
OVCAR-3 ovarian = system: OVCAR-3 ovarian
HS 578T breast = system: HS 578T breast
NCI/ADR-RES ovarian = system: NCI/ADR-RES ovarian
RPMI-8226 leukemia = system: RPMI-8226 leukemia
OVCAR-8 ovarian = system: OVCAR-8 ovarian
UO-31 renal = system: UO-31 renal

| Structure (SMILES) | growth (SK-MEL-2 melanoma) | growth (EKVX NSCLC) [%] | growth (SN12C renal) [%] | growth (TK-10 renal) [%] | growth (ACHN renal) | growth (CAKI-1 renal) | growth (A498 renal) | growth (CCRF-CEM leukemia) | growth (MOLT-4 leukemia) | growth (SR leukemia) | growth (OVCAR-5 ovarian) [%] | growth (OVCAR-4 ovarian) | growth (SK-OV-3 ovarian) | growth (IGROV1 ovarian) | growth (OVCAR-3 ovarian) | growth (HS 578T breast) | growth (NCI/ADR-RES ovarian) | growth (RPMI-8226 leukemia) | growth (OVCAR-8 ovarian) [%] | growth (UO-31 renal) |
| --- | --- | --- | --- | --- | --- | --- | --- | --- | --- | --- | --- | --- | --- | --- | --- | --- | --- | --- | --- | --- |
| CCc1cccc2c1S/C(=C/c1ccc(OC)cc1)C2=O | 51% | 93.9 | 49.4 | 127 | 54.1% | 6.96% (active) | 104% | 35.7% | 34.5% | 15.1% | 76 | 59.4% | 79.3% | 30.4% | 23.8% | 41.5% | 30.2% |  |  |  |
| c1ccc(Nc2cc(-c3cccnc3)[nH]n2)cc1 | 112% | 98.1 | 99.3 | 103 | 91.8% | 90.1% | 69% | 106% | 93.6% |  |  | 96.6% | 92.9% | 95.7% | 100% | 101% |  | 103% | 95.8 |  |
| CCOc1c(B(O)O)cccc1-c1nc2ccc3[nH]ncc3c2c2c1CCCC2 | 113% | 47.5 | 62.7 |  | 51.1% | -26.9% (active) | 61.8% | 44% | 28.8% |  | 74.7 | 93.3% | 72% | 77.6% | 113% | 34.5% | 62.7% | 39.5% | 65 |  |
| C=C1C(=O)O[C@H]2[C@H]1CC/C(COC(=O)C(C)c1ccc(CC(C)C)cc1)=C\CC[C@@]1(C)O[C@@H]21 (stereo not given in full) | 36.7% | 46.2 | 35.2 | 62 | -94.6% (active) | 79.1% | 92.7% | 4.97% (active) | -3.37% (active) | -1.31% (active) | 74.1 | 8.73% (active) | 102% | -69% (active) | 1.75% (active) | -4.39% (active) | 14.6% | -23% (active) |  |  |
| COc1cccc(Cc2cc(-c3ccccc3)nn(CC(=O)c3ccccc3)c2=O)c1 | 85.4% | 65.1 | 59.3 | 72.1 | 52% | 59.6% | 52.1% | 39.1% | 22.7% | 0.342% (active) | 96.4 | 69.5% | 89.6% |  | 64.9% | 66.9% | 57.2% |  | 58.7 |  |
| COc1ccc2cc(C(C)C(=O)Nc3ccc(-c4n[nH]c(=S)n4C4CCCCC4)cc3)ccc2c1 (stereo not given) | 77% | 70.5 | 73.4 | 95.9 | 73.4% | 44.7% | 77.3% | 64.4% | 55.9% |  | 101 | 88.1% | 105% | 88.9% | 86.4% | 75.1% | 50.7% | 54.3% | 75.6 |  |
| CCCCOc1ccc(/C=N/NC(N)=S)cc1 | 85.1% |  | 67.5 | 77.3 | 92.3% | 83.7% | 79.4% | 37.4% | 46% | 84.7% | 93.1 | 41.3% | 92.1% | 52.3% | 63.2% | 89.8% | 85.5% | 49.1% |  | 43.7% |
| O=C(Nc1c2ccccc2nc2ccccc12)c1ccccc1CN1C(=O)c2ccccc2C1=O | 43% |  | 34.6 | 45.6 | 10.8% | 19.1% | -18.9% (active) | 40.8% | 14.9% | 30.5% | 40.1 | 44.8% | 35.6% |  | 34.1% | 21% | 29.3% |  | 31.3 | 6.41% (active) |
| CN(C(=O)NCc1cccc(F)c1Cl)[C@H](COC(=O)Nc1cc2ccccc2cn1)CC(O)CO (stereo not given in full) | 113% |  | 86.1 |  | 107% | 25.8% | 54.7% | 64.9% | 94.9% |  | 95.8 | 94.6% | 78.5% | 71.9% | 103% | -0.749% (active) | 98.6% | 119% |  | 51.8% |
| COc1ccc2nc(NC(=O)c3cccnc3Nc3ccc(S(N)(=O)=O)cc3)sc2c1 | 103% |  | 110 | 99 | 90% | 76.1% | 93.5% | 59.3% | 63.3% | 59.6% | 102 | 81.7% | 116% | 134% | 98.9% | 96.7% | 104% |  | 97.1 | 126% |
| COc1cc(-c2nc3sccn3c2-c2ccnc(NCCCNS(=O)(=O)c3ccc(F)cc3)n2)ccc1F | 69.6% |  | 62.1 | 118 | 60.7% | 61.1% | 96.7% | 24.7% | 47.7% |  | 112 | 51.9% | 90.4% | 69.6% | 65.9% | 92.6% | 34.2% | 9.51% (active) | 26.7 | 48.6% |
| O=C(N/N=C/[C@@H](O)[C@H](O)[C@H](O)CO)c1ccc(NC(=O)c2cccnc2)cc1 | 120% |  | 97.1 | 106 | 101% | 96.1% | 102% | 98.5% | 113% | 95.7% | 103 | 114% | 99.1% | 109% |  | 104% | 112% |  | 105 | 82.9% |
| CCCCCCCCCCCCCCCCCCOc1ccccc1CC(=O)OCC[N+](CC)(CC)CC | -10.1% (active) |  | 15.2 | 38.5 | 64.4% | 35.6% | 65.9% | 15.7% | 12.8% |  | 41 | 19.1% | 66.2% |  | 31.4% | 38.2% | 95.9% | -3.45% (active) | 17.7 | 89.5% |
| Nc1nc(-c2cccc3ccccc23)cc2ccccc12 | 27.7% |  | 35.8 | 55.8 | 36.6% | 15.6% | -19.8% (active) | 29% | -3.33% (active) |  | 20.9 | 61.4% | 8.91% (active) | -48.5% (active) | -32.2% (active) | -4.65% (active) | 2.9% (active) | 4.38% (active) | 17.9 |  |
| Cc1ccc(-c2nc(N3CCN(CC(=O)Nc4ccc(Cl)c(C(F)(F)F)c4)CC3)c3ccccc3n2)cc1 | 110% |  | 94.6 | 101 | 95% | 80.2% | 74.6% | 89.5% | 62.6% | 87.2% | 89.9 | 102% | 84.7% | 99.8% | 102% | 97.2% | 86.5% |  | 88.9 | 65.6% |
| O=C(CSc1nccc(Nc2ccc(S(=O)(=O)Nc3nccs3)cc2)n1)c1ccc(C(F)(F)F)cc1 | 102% |  | 102 | 112 | 100% | 90.1% | 109% | 108% | 112% |  | 111 | 106% | 96.9% | 91.1% | 112% | 98.5% | 98.5% | 104% | 96.2 | 69.2% |
| c1cc(NCCc2ccncc2)nc(-n2cnc3ccccc32)c1 | 86.8% |  | 90.4 |  | 65.4% | 81.2% | 69.3% | 99.8% | 86.4% | 58.2% | 98 | 96.7% | 97.2% | 73.1% | 96.2% | 98.2% |  | 68.5% |  | 74.9% |
| COc1cc(C(=O)N/N=C/c2cc3cc(OCc4ccccc4)ccc3nc2OC)cc(OC)c1OC | 85.4% |  | 87.9 | 72.1 | 95.2% | 98.2% | 95.6% | 65.9% | 62.5% |  | 86.9 | 63.4% | 91.1% |  | 99.4% | 61.2% | 82.2% | 35.6% | 68.4 | 81% |
